Bioassay records deposited in PubChem by several laboratories.
CYP2C19 act – activators of human cytochrome P450 2C19. P33261. recombinant CYP2C19, luciferin-H EGE luminescence; stronger effect = higher value; 0 = fully inhibited enzyme, 1 = untreated enzyme. activation factor at 5 µM. 96,000 tested, under 10 active. AID 1025;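 active = activation factor of at least 2 at 5 µM in the primary screen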
CYP2C9 inhib – inhibitors of human CYP2C9; P11712; CYP2C9 Supersomes, luciferin-H conversion, luminescence; inhibition, % at 5 µM; actives 20% (n = 96,000); AID 777;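 active = blocking of liver enzyme CYP2C9 beyond about 50% at 5 µM, limit read from the data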
Target sequence (P11712 whole entry, looked up): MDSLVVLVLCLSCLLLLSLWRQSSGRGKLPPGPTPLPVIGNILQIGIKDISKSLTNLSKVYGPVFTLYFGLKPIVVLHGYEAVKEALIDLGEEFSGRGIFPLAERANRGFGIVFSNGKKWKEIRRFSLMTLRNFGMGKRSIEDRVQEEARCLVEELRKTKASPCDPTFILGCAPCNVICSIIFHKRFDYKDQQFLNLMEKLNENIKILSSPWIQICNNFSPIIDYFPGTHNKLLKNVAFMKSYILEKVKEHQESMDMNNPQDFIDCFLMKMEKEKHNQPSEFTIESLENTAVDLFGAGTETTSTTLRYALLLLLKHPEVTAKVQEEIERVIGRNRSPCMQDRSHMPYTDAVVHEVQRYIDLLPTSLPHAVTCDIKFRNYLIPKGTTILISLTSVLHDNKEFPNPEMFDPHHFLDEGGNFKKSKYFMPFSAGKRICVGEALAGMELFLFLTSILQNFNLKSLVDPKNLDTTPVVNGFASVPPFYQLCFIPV
PostGolgi yeast – growth inhibition of a yeast mutant, post-Golgi transport screen. post-Golgi transport phenotypic cell assay. inhibition, % at 10 µM. actives 0.9% (n = 98,000);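 note: yeast cells grown in 1536-well plates; yeast grown about 18 h at 30C before absorbance read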
CYP2C19 inhib – inhibitors of human CYP2C19; P33261; CYP2C19 Supersomes, luciferin-H EGE luminescence, 30 min; inhibition, % at 5 µM; actives 21% (n = 96,000); AID 778;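 active = CYP2C19 inhibition above a set limit at 5 µM in the primary screen, cut at about 50% in these data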
PostGolgi ctrl – yeast control strain growth, post-Golgi counter-screen | efflux-deficient yeast background strain, growth absorbance A615, 16 h | inhibition, % at 10 µM | actives 5% (n = 98,000)
CYP2C9 activ – activators of human CYP2C9; recombinant CYP2C9, luciferin-H conversion, luminescence; stronger effect = higher value; factor 1 = untreated enzyme, 0 = blocked; AID 1024; activation factor at 5 µM; actives 1.4% (n = 96,000);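 active = activation factor of 2 or more for CYP2C9 at a 5 µM dose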
Numbers stand for hits; 0 = inactive; - = no result shown. An excerpt weighted towards active compounds, which were near 32% of everything screened. Cut-off read from the data, not from the text of the source, unless noted: active = inhibition above about 30%; inactive = the rest.

SMILES	CYP2C19 act	CYP2C9 inhib	PostGolgi yeast	CYP2C19 inhib	PostGolgi ctrl	CYP2C9 activ
CC(C)n1c(SC2CCOC2=O)nc2ccccc21 (stereo not given)	0	0	0	0	0	0
CS(=O)(=O)NCCC1=CCCCC1	0	0	0	0	0	0
CCc1cc2cccc(C)c2nc1SCC(=O)N1CCN(C(=O)c2ccco2)CC1	0	57	0	0	36	0
O=C1NC2(CCc3ccccc32)C(=O)N1CCOc1ccc(Cl)cc1 (stereo not given)	0	77	0	0	0	0
CCn1c(SCC(=O)NC2CCCCC2)nc2c(c1=O)SC(C)C2 (stereo not given)	0	0	0	0	0	0
O=C(CCc1ccccc1)NC(NC(=S)Nc1ccc(Br)cc1)C(Cl)(Cl)Cl (stereo not given)	0	97	0	0	0	0
Cc1ccc(C(O)P(=O)(OC2CCCCC2)OC2CCCCC2)cc1 (stereo not given)	0	62	0	89	40	0
COc1ccc(OC)c(N(CC(=O)NCc2ccccn2)S(C)(=O)=O)c1	0	0	0	0	0	0
CC(C)c1ccc(NC(=O)COc2ccc(S(=O)(=O)N3CCOCC3)cc2)cc1	0	0	0	0	0	0
O=C(NCc1ccccc1F)c1cccs1	0	0	0	59	0	0
O=C(O)C1C(c2ccccc2)C(C(=O)N2CCOCC2)C1c1ccccc1 (stereo not given)	0	0	0	0	0	0
COC(=O)c1c(C)oc2ccc(N(C(=O)c3ccncc3)S(=O)(=O)c3ccccc3)cc12	0	76.9	0	91.2	0	0
CSc1cccc(NC(=O)CSc2ccc(Cl)cc2)c1	0	0	0	61	0	0
Cc1cc([N+](=O)[O-])c2[nH]c(C(=O)N/N=C/c3ccccc3C(=O)O)c(-c3ccccc3)c2c1	0	0	0	0	0	0
CCc1ccc(Nc2cc(C(=O)NCCCN3CCOCC3)c3ccccc3n2)cc1	0	0	0	0	0	0
Cc1cc(=O)oc2c1c(C)nn2-c1nn[nH]n1	0	0	0	0	0	0
O=CNCCCc1nc2ccccc2n1Cc1ccccc1	0	0	0	0	0	0
CCN(CC)CCn1c(NCc2ccco2)nc2ccccc21	0	0	0	0	0	0
COc1cccc(OC)c1C(=O)Nc1cc(Cl)ccc1N1CCOCC1	0	62	0	0	0	0
COC(=O)c1ccc(/C=C/C(=O)c2ccc(OC)c(OC)c2)cc1	0	0	0	0	0	0
COc1ccc(C(=O)OCC(=O)NCc2ccco2)cc1OC	0	0	0	0	0	0
CCc1nnc(NC(=O)CSc2nnc(C)n2CC2CCCO2)s1 (stereo not given)	0	0	0	0	0	0
CCn1c(SCC(=O)c2ccc(O)c(O)c2)nnc1-c1ccccc1OC	0	0	0	67	0	0
CCc1n[nH]c2c1/C(=N\O)CC(c1ccccc1)C2 (stereo not given)	0	98	0	96	0	0
O=C(COC(=O)c1cccnc1)Nc1cccc(Cl)c1	0	69	0	86	0	0
SMILES	CYP2C19 act	CYP2C9 inhib	PostGolgi yeast	CYP2C19 inhib	PostGolgi ctrl	CYP2C9 activ
COc1ccc(N(Cc2cc3ccc(C)cc3[nH]c2=O)C(C)=O)cc1	0	0	0	0	0	0
O=C(O)CCc1nc(-c2ccccc2Cl)no1	0	0	0	0	0	0
O=C(c1ccco1)N1CCN(c2nnc(-c3ccccc3)c3ccccc23)CC1	0	0	0	58.0	0	0
CCC(C)C(=O)Nc1cc(OC)c(OC)cc1C(=O)O (stereo not given)	0	0	0	0	0	0
CCc1c(C(=O)Nc2ccc(S(=O)(=O)N3CCOCC3)cc2)csc1C	0	0	0	0	0	0
Cc1nnsc1C(=O)NNS(=O)(=O)c1ccccc1	0	0	0	0	37.7	0
Cc1cc2c(cc1C)N(CC(=O)N1CCCC1)C(=O)CC(c1ccccc1)=N2	0	68	0	0	0	0
CCOC(=O)N1CCN(C(=O)CCn2c(=S)[nH]c3cc(OCC)c(OCC)cc3c2=O)CC1	0	0	0	0	0	0
Cc1ccc(S(=O)(=O)N2CCC(C(=O)N3CCC(C(=O)NCc4cccnc4)CC3)CC2)cc1	0	0	0	0	0	0
O=C(O)CSc1nc(SCc2ccccc2Cl)nc2c1CCCC2	0	0	0	0	0	0
CC(=O)C1=C(C)NC(SCC(N)=O)=C(C#N)C1c1cccs1 (stereo not given)	0	0	0	0	0	0
O=C(NCCc1ccc(Cl)cc1)C1CCN(S(=O)(=O)N2CCC3(CC2)OCCO3)CC1	0	0	0	76.7	0	0
Cc1cc(C(=O)NCc2ccccc2Br)no1	0	0	0	70	0	0
CS(=O)(=O)c1nc(-c2ccccc2)cc(C(F)(F)F)n1	-	-	0	-	51	-
CCOC(=O)CNC(=O)Nc1ccccc1C(=O)OC	0	0	0	0	0	0
CCN(C1CCCCC1)S(=O)(=O)c1cn(C)c(=O)n(C)c1=O	0	0	0	0	0	0
COc1ccc(-c2nn(-c3ccccc3)cc2C(=O)O)cc1	0	0	0	0	0	0
O=c1[nH]cnc2c1C1(CCCC1)Cc1ccccc1-2	0	0	0	88	0	0
CCC(C)NC(=O)c1cnn2c1NC(c1ccc3c(c1)OCO3)CC2C(F)(F)F (stereo not given)	0	0	0	0	0	0
COc1ccc(C(=O)CCN2CCCCCC2)cc1	0	0	0	0	0	0
CCc1c(C)nc2cc(-c3ccc(OC)c(OC)c3)nn2c1N1CCCC1	0	0	0	0	32	0
CC(=O)Nc1cccc(NC(=O)c2ccco2)c1	0	0	0	0	0	0
COc1ccc2nc(N3CCC(O)CC3)c(C#N)cc2c1	0	0	0	63	0	0
Cc1ccccc1-c1nc2ccccc2c(=O)n1/N=C/c1ccccc1[N+](=O)[O-]	0	0	0	0	46.6	0
O=C(Cn1nnc(-c2ccccc2)n1)Nc1ccc2c(c1)OCO2	0	0	0	0	0	0
SMILES	CYP2C19 act	CYP2C9 inhib	PostGolgi yeast	CYP2C19 inhib	PostGolgi ctrl	CYP2C9 activ
O=C1c2ccccc2C(=O)N1CCCCN(C(=O)c1ccco1)c1ccc(Cl)cc1	0	82.5	0	56.6	30.6	0
CSc1ccc(Cl)c(C(=O)OCC(=O)NCc2ccco2)c1	0	0	0	93	0	0
CCOC(=O)c1ccoc1CSCc1ccc(C(=O)OC)o1	0	72	0	0	0	0
Cc1ccc(N(CC(=O)N2CC(=O)Nc3ccccc32)S(=O)(=O)c2ccc3c(c2)OCCO3)cc1	-	-	0	-	0	-
CCCN(CCC)S(=O)(=O)c1ccc(NC(=O)c2cc(C(=O)OC)cc([N+](=O)[O-])c2)cc1	0	0	0	0	0	0
COc1ccc(CC(=O)OCC(=O)NC(=O)NC23CC4CC(CC(C4)C2)C3)cc1	0	66	0	0	0	0
COc1ccc(C(=O)OCn2nnc3ccccc3c2=O)cc1OC	0	0	0	0	0	0
CN(C)S(=O)(=O)c1ccc2c(c1)C(CC(=O)O)OC2=O (stereo not given)	0	0	0	0	0	0
Cc1cc(C)nc(NC(=O)c2ccc(C)c([N+](=O)[O-])c2)n1	0	0	0	0	0	0
